Records with an inconclusive call do not appear. Activity calls are given as the source filed them. How the source made its calls, unless noted: active means hit-call score of the fitted dose curve at least 0.9, where 1 is the maximum; inactive means score below 0.9.
How the values were obtained:
[1] = target: Paired box protein Pax-6 (Homo sapiens) (UniProt P26367); assay: ATG_Pax6_CIS: Attagene CIS-FACTORIAL HepG2 Assay for human Paired Box 6 (PAX6) (AID 2282956); conditions: HepG2 CIS-FACTORIAL PAX6 reporter transcription, RNA readout; actives raise or lower the signal
Method in brief: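 Transient MRTU transfection of HepG2 → compound exposure 24 h → TriZol RNA, oligo(dT) RT → PCR, 6-FAM primer extension, HpaI cut → capillary electrophoresis; activity fitted both directions against DMSO.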

[2] = ATG_PPRE_CIS: Attagene CIS-FACTORIAL HepG2 Assay for human Peroxisome Proliferator-activated Response Element (PPRE) (AID 2282958); conditions: HepG2 PPRE cis-element reporter, Attagene transcription factor profiling; actives raise or lower the signal
Method in brief: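 HepG2, transient MRTU transfection (cis promoter elements, endogenous TFs). 24 h dosing. RNA → oligo(dT) RT → PCR → 6-FAM primer extension → HpaI digest → CE. Bidirectional fit vs DMSO.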

[3] = ATG_RORE_CIS: Attagene CIS-FACTORIAL HepG2 Assay for human RAR-related Orphan Receptor Element (RORE) (AID 2282959); conditions: HepG2 Attagene cis-factorial RORE reporter, mRNA; actives raise or lower the signal
Method in brief: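 Transient MRTU transfection of human HepG2 liver cells (FuGene 6); 24 h compound exposure; TriZol RNA, oligo(dT) RT, PCR, FAM labeling, HpaI cut, CE fragment analysis. DMSO = negative control/baseline.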

[4] = ATG_Sox_CIS: Attagene CIS-FACTORIAL HepG2 Assay for human SRY-box transcription factor (SOX) (AID 2282960); conditions: HepG2 Attagene cis-factorial SOX reporter, mRNA; actives raise or lower the signal
Method in brief: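 Endogenous factor activity in human liver HepG2 cells carrying transfected cis-regulated reporter units. RNA taken 24 h post-dose, reverse-transcribed, PCR-amplified and sized by capillary electrophoresis. Gain or loss of signal fitted relative to DMSO.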

[5] = target: Transcription factor Sp1 (Homo sapiens) (UniProt P08047); assay: ATG_Sp1_CIS: Attagene CIS-FACTORIAL HepG2 Assay for human Specificity Protein 1 (Sp1) (AID 2282961); conditions: HepG2 Sp1 cis-reporter transcription, actives raise or lower the signal
Method in brief: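 Transient MRTU-transfected HepG2, 24 h compound exposure. Total RNA → oligo(dT) RT → PCR of reporter → 6-FAM primer extension → HpaI digest → CE. Endpoint fitted both directions vs DMSO.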

[6] = ATG_SREBP_CIS: Attagene CIS-FACTORIAL HepG2 Assay for human Sterol Regulatory Element Binding (SREBP) (AID 2282962); conditions: HepG2 Attagene cis-factorial SREBP reporter, mRNA; actives raise or lower the signal
Method in brief: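 Transfected HepG2 (cis-regulated reporter library, endogenous TFs) → compound 24 h → total RNA → oligo(dT) RT → reporter-specific PCR → FAM primer extension, HpaI cut → CE fluorescence. Fit bidirectional vs DMSO.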

[7] = target: Signal transducer and activator of transcription 3 (Homo sapiens) (UniProt P40763); assay: ATG_STAT3_CIS: Attagene CIS-FACTORIAL HepG2 Assay for human Signal Transducer and Activator of Transcription 3 (STAT3) (AID 2282963); conditions: HepG2, Attagene cis-factorial STAT3 reporter transcription; actives raise or lower the signal
Method in brief: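 After a 24 h compound incubation, total RNA from MRTU-transfected HepG2 cells was converted to cDNA and reporter sequences PCR-amplified, labelled and profiled by capillary electrophoresis. Gain and loss of signal were referenced to DMSO.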

[8] = ATG_TA_CIS: Attagene CIS-FACTORIAL HepG2 Assay for human TA Basal Promoter (AID 2282964); conditions: HepG2 Attagene CIS-factorial TA basal promoter reporter; actives raise or lower the signal
Method in brief: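 HepG2 cells transiently transfected with multiplexed cis-promoter reporter units, dosed 24 h. Reporter mRNA measured by RT-PCR, 6-FAM labelling, HpaI digestion and capillary electrophoresis; bidirectional fit versus DMSO baseline, serving as background control.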

[9] = ATG_TCF_b_cat_CIS: Attagene CIS-FACTORIAL HepG2 Assay for human T-Cell-Factor with beta-catenin (TCF/b-cat) (AID 2282965); conditions: HepG2 TCF/beta-catenin cis-reporter transcription, actives raise or lower the signal
Method in brief: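 Measured: reporter mRNA in HepG2 transiently transfected with cis-promoter reporter units, 24 h after chemical addition. Fitting was bidirectional, DMSO as negative control.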

[10] = ATG_TAL_CIS: Attagene CIS-FACTORIAL HepG2 Assay for human TAL Basal Promoter (AID 2282966); conditions: HepG2 Attagene cis-factorial TAL promoter reporter; actives raise or lower the signal;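 further: background control endpoint measuring basal TAL promoter reporter mRNA not a specific factor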
Method in brief: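 Fluorescence of labelled reporter cDNA fragments, resolved by capillary electrophoresis, gave the readout. Human HepG2 liver cells carried transiently transfected cis-element reporter units and were treated for 24 hours; activity was fitted bidirectionally against DMSO.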

[11] = ATG_TGFb_CIS: Attagene CIS-FACTORIAL HepG2 Assay for human Transforming Growth Factor (TGF) (AID 2282967); conditions: HepG2 Attagene CIS TGFb reporter, mRNA transcription; actives raise or lower the signal
Method in brief: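 HepG2 cells transiently transfected with cis-promoter-driven multiplexed reporter units; 24 h compound exposure. Reporter mRNA measured by RT-PCR, 6-FAM labeling, HpaI digestion and capillary electrophoresis; bidirectional fit versus DMSO baseline.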

[12] = ATG_VDRE_CIS: Attagene CIS-FACTORIAL HepG2 Assay for human Vitamin D Receptor Element (VDRE) (AID 2282968); conditions: HepG2 VDRE cis-reporter transcription, actives raise or lower the signal
Method in brief: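 In transiently transfected HepG2 liver cells, gain or loss of reporter mRNA after 24 h exposure is scored relative to DMSO, using fluorescence detection by capillary electrophoresis of RT-PCR products.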

[13] = target: X-box-binding protein 1 (Homo sapiens) (UniProt P17861); assay: ATG_Xbp1_CIS: Attagene CIS-FACTORIAL HepG2 Assay for human X-box Binding Protein 1 (XBP1) (AID 2282972); conditions: HepG2 XBP1 cis-element reporter, Attagene multiplex; actives raise or lower the signal
Method in brief: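 HepG2, transient MRTU transfection (cis-promoter driven), 24 h compound exposure. Total RNA → oligo(dT) RT → PCR → 6-FAM labeling → HpaI cut → CE. Bidirectional fit vs DMSO.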

[14] = ATG_M_19_TRANS: Attagene TRANS-FACTORIAL HepG2 Assay for M19 Transcription Factor (Internal Marker) (AID 2282974; active means hit-call score of the fitted dose curve at least 0.9, where 1 is the maximum); conditions: HepG2 Attagene TRANS-FACTORIAL M19 internal marker reporter
Method in brief: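 Fluorescence of 6-FAM-labelled reporter cDNA fragments, separated by capillary electrophoresis, served as the readout. These derived from HepG2 cells carrying transfected GAL4-UAS reporter units after 24 h dosing, with DMSO as negative control.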

[15] = ATG_GAL4_TRANS: Attagene TRANS-FACTORIAL HepG2 Assay for GAL4 (Internal Marker) (AID 2282976; active means hit-call score of the fitted dose curve at least 0.9, where 1 is the maximum); conditions: HepG2 Attagene TRANS GAL4 internal marker reporter
Method in brief: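 First, HepG2 cells were transfected with reporter units under GAL4-UAS control. Next, they were treated with chemical for 24 h. Finally, RNA was reverse-transcribed, PCR-amplified, FAM-labelled and resolved by capillary electrophoresis, with induction scored against DMSO.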

[16] = target: Nuclear receptor subfamily 1 group I member 3 (Homo sapiens) (UniProt Q14994); assay: ATG_CAR_TRANS: Attagene TRANS-FACTORIAL HepG2 Assay for human Constitutive Androstane Receptor (CAR) (AID 2282969; active means hit-call score of the fitted dose curve at least 0.9, where 1 is the maximum;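 further: activators raise reporter mRNA above DMSO so AC50 marks induction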); conditions: HepG2 Attagene TRANS-FACTORIAL CAR reporter
Method in brief: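 Readout is reporter mRNA induction, quantified by fluorescent primer extension and capillary electrophoresis after RT-PCR. Cells were HepG2 transiently carrying chimeric NR-Gal4 constructs with GAL4-UAS reporters, treated for 24 h; activity scored upward from DMSO.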

[17] = target: Estrogen-related receptor gamma (Homo sapiens) (UniProt P62508); assay: ATG_ERRg_TRANS: Attagene TRANS-FACTORIAL HepG2 Assay for human Estrogen-Related Receptor gamma (ERRg) (AID 2282977; active means hit-call score of the fitted dose curve at least 0.9, where 1 is the maximum;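 further: hits increase reporter signal over DMSO so potencies reflect activators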); conditions: HepG2 Attagene TRANS reporter, ERRg transactivation
Method in brief: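 Transient HepG2 transfectants, 24 h compound exposure, GAL4-UAS reporter mRNA by RT-PCR/6-FAM labelling/capillary electrophoresis; positive direction vs DMSO.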

[18] = target: Estrogen receptor (Homo sapiens) (UniProt P03372); assay: ATG_ERa_TRANS: Attagene TRANS-FACTORIAL HepG2 Assay for human Estrogen Receptor alpha (ERa) (AID 2282970; active means hit-call score of the fitted dose curve at least 0.9, where 1 is the maximum); conditions: HepG2 Attagene TRANS ERa GAL4 reporter, mRNA
Method in brief: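 Human liver HepG2, transient transfection of multiple GAL4-UAS reporter units; TRANS format (exogenous NR-Gal4 chimera). 24 h dosing. Readout: reporter mRNA, RT-PCR, 6-FAM primer extension, HpaI digest, capillary electrophoresis. Positive direction vs DMSO.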

[19] = ATG_PXRE_CIS: Attagene CIS-FACTORIAL HepG2 Assay for human Pregnane X Receptor Element (PXRE) (AID 2282957); conditions: HepG2 Attagene CIS-FACTORIAL PXRE reporter, mRNA; actives raise or lower the signal
Method in brief: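 Transfect HepG2 with MRTUs (cis promoter elements); dose chemical, incubate 24 h; isolate RNA, RT with oligo(dT), PCR, 6-FAM label, HpaI cut, CE. Gain/loss fit vs DMSO.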

[20] = target: Steroid hormone receptor ERR1 (Homo sapiens) (UniProt P11474); assay: ATG_ERRa_TRANS: Attagene TRANS-FACTORIAL HepG2 Assay for human Estrogen-Related Receptor alpha (ERRa) (AID 2282971; active means hit-call score of the fitted dose curve at least 0.9, where 1 is the maximum); conditions: HepG2 Attagene TRANS reporter, ERRa transactivation
Method in brief: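 Reporter transcript induction was quantified by RT-PCR and capillary electrophoresis of FAM-labelled, HpaI-cut products after 24 h treatment of HepG2 cells carrying transiently transfected GAL4-UAS reporter units and an exogenous ERRa-Gal4 fusion; activity scored as increase over DMSO.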

Measured: AC50

Chain of X-box-binding protein 1 (Homo sapiens) (P17861 whole entry, looked up): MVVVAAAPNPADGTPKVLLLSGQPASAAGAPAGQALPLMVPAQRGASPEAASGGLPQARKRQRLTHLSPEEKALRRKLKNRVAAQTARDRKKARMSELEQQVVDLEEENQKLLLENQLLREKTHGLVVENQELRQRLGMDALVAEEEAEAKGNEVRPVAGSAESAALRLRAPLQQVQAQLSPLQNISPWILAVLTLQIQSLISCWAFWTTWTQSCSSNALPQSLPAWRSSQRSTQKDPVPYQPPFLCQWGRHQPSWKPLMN
Chain of Paired box protein Pax-6 (Homo sapiens) (P26367 whole entry, looked up): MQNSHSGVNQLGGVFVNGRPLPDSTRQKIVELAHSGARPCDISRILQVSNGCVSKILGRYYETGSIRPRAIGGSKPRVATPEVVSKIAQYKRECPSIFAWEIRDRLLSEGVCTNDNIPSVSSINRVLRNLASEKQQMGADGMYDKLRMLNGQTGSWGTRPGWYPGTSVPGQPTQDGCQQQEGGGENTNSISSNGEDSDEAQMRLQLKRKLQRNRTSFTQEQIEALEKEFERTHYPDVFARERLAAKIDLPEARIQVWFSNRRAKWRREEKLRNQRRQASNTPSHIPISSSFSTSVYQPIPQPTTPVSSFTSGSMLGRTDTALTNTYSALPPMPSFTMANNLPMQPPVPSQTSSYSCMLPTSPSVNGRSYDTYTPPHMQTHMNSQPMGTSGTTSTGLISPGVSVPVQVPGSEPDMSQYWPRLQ
Chain of Signal transducer and activator of transcription 3 (Homo sapiens) (P40763 whole entry, looked up): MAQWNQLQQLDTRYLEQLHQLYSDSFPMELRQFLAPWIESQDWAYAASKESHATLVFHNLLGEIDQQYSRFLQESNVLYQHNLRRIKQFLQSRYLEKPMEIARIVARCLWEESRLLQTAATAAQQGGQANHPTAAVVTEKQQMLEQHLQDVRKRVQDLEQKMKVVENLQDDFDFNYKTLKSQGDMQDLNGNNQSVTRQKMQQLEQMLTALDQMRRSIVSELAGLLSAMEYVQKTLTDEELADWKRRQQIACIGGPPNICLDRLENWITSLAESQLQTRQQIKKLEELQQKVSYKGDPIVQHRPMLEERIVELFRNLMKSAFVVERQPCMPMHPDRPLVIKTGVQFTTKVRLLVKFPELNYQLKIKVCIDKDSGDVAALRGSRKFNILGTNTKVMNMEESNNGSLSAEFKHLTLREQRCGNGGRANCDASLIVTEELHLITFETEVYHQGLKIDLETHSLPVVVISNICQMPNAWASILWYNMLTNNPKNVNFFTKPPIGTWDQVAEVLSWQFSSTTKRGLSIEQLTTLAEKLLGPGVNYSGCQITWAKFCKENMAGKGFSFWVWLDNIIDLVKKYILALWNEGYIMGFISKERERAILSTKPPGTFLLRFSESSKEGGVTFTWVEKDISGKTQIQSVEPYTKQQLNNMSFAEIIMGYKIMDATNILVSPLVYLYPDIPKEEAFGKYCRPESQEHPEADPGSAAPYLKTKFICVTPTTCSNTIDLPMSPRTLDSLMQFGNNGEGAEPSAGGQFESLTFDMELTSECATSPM
Chain of Transcription factor Sp1 (Homo sapiens) (P08047 whole entry, looked up): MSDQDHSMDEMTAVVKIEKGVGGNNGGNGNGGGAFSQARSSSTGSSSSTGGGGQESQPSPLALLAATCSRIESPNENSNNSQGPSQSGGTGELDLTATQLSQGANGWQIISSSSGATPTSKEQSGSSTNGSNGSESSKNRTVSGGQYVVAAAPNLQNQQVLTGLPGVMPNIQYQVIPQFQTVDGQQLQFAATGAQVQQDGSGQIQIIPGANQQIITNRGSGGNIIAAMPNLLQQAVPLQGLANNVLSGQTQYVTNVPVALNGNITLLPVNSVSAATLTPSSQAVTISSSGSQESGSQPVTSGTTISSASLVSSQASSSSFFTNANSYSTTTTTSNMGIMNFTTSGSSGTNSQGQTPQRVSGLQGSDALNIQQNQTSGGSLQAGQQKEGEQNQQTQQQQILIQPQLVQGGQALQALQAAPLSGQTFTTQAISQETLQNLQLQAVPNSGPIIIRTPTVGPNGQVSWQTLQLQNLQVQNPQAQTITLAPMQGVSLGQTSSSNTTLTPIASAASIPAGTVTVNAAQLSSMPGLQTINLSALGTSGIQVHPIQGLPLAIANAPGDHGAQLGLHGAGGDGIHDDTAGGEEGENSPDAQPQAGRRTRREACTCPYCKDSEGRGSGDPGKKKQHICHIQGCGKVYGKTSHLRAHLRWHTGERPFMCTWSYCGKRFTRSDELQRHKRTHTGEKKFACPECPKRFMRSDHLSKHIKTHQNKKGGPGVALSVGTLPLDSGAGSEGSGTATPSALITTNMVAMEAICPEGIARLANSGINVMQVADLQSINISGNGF
Chain of Estrogen receptor (Homo sapiens) (P03372 whole entry, looked up, the tested form may be a part): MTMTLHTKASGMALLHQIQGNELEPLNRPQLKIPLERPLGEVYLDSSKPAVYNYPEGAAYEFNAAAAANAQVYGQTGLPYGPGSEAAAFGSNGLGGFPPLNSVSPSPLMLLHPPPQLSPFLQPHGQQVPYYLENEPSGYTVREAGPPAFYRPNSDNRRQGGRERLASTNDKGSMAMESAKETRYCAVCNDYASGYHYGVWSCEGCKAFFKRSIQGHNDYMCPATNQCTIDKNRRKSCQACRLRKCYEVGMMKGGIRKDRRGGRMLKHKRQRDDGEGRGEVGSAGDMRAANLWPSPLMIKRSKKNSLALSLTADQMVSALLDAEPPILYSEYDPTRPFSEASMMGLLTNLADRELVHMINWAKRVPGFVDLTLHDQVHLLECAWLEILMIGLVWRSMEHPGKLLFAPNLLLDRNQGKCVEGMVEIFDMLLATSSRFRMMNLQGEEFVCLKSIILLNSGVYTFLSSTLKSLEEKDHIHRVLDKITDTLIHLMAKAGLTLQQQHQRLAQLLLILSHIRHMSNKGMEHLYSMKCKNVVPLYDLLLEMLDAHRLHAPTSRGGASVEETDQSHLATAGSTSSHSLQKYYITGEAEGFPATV
Chain of Nuclear receptor subfamily 1 group I member 3 (Homo sapiens) (Q14994 whole entry, looked up, the tested form may be a part): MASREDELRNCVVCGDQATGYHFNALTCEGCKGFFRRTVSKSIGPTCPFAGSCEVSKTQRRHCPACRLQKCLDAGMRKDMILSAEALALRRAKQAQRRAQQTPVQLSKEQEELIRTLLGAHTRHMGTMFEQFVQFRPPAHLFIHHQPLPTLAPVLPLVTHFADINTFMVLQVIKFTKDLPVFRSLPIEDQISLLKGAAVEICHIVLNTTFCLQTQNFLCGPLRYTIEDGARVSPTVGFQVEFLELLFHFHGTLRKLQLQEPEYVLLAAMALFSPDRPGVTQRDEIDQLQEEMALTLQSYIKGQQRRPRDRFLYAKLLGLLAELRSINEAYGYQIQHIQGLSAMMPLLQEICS
Chain of Estrogen-related receptor gamma (Homo sapiens) (P62508 whole entry, looked up, the tested form may be a part): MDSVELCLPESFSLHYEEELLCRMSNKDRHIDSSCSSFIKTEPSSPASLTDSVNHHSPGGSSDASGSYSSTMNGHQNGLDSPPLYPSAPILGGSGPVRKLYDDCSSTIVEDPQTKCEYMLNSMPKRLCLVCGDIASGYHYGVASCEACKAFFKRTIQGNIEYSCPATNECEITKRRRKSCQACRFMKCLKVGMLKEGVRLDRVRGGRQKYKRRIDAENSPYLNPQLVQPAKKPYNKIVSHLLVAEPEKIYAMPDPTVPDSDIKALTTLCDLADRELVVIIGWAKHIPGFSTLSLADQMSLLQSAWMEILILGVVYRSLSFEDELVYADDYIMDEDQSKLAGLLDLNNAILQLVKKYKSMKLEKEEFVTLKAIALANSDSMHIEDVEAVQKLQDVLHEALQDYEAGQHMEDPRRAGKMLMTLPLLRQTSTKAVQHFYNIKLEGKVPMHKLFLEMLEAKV
Chain of Steroid hormone receptor ERR1 (Homo sapiens) (P11474 whole entry, looked up, the tested form may be a part): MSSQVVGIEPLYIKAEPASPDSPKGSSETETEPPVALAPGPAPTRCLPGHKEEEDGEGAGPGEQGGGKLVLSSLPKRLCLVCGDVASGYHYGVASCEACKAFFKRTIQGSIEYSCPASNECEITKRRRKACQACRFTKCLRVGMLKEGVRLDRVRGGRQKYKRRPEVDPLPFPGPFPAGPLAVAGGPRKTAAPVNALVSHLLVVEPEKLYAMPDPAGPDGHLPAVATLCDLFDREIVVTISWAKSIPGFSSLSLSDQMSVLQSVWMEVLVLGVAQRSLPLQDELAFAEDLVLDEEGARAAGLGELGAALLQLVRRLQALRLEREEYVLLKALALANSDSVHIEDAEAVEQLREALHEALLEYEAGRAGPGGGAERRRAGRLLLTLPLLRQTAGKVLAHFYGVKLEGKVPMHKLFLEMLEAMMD

CNS(=O)(=O)c1cc(C(=O)N2CCC(CCN3C4CCC3CC(n3c(C)nc5ccccc53)C4)(c3cccc(F)c3)CC2)c(Cl)cc1F (configuration not stated)
active: [2] 3.63 µM | [6] 3.32 µM | [9] 7.52 µM | [12] 5.14 µM
not listed: [16] | [17] | [18] | [19] | [20]
inactive: all other assays above

CCc1cc(SCc2sc(-c3ccc(C(F)(F)F)cc3)nc2CN2CCN(c3ccc(OC)cc3)CC2)ccc1OCC(=O)O
inactive: [4] | [5] | [7] | [10] | [11] | [16] | [17]
active: [1] 17.5 µM | [2] 0.0329 µM | [3] 11 µM | [6] 0.225 µM | [8] 14.8 µM | [9] 7.72 µM | [12] 16.5 µM | [13] 8.03 µM

CC1(C)C(=O)N(Br)C(=O)N1Br
not listed: [14] | [15] | [16] | [17] | [18] | [19] | [20]
inactive: all other assays above

COC(=O)CC(=O)OC
inactive: [1] | [2] | [4] | [5] | [6] | [7] | [8] | [9] | [10] | [11] | [13]

CCOc1cccc(-n2cc(C(=O)N3CCN(c4cc(C(=O)O)c5ccccc5c4)CC3)nc2-c2ccc(C)cc2)c1
inactive: [4] | [5] | [7] | [8] | [10] | [13] | [14] | [15]
active: [1] 33 µM | [2] 28.3 µM | [3] 26.1 µM | [6] 3.92 µM | [9] 22.3 µM | [11] 151 µM

COc1ccc2sc(C(=O)Nc3nnn[nH]3)c(OC(C)C)c2c1
active: [1] 129 µM | [2] 12.3 µM | [3] 149 µM | [6] 39.7 µM | [8] 70.7 µM | [10] 130 µM | [12] 157 µM | [18] 59.3 µM | [13] 156 µM
inactive: [4] | [5] | [7] | [9] | [11] | [15] | [17]

COc1ccc(/C=C/S(=O)(=O)NC(=O)c2ccc(C)cc2Cl)cc1
not listed: [1] | [15] | [16] | [17] | [18] | [20]
inactive: all other assays above

CC(O)CN(CCN(CC(C)O)CC(C)O)CC(C)O (configuration not stated)
not listed: [12] | [15] | [16] | [17] | [18] | [19] | [20]
inactive: all other assays above

CCCC(=O)OCC
not listed: [1] | [12] | [15] | [17] | [18] | [20]
inactive: all other assays above

COc1ccc(-n2nc(C(F)F)cc2-c2ccc(S(C)=O)cc2)cc1 (configuration not stated)
active: [6] 126 µM
not listed: [12] | [15] | [16] | [17] | [19] | [20]
inactive: all other assays above

CCCN(C1CCN(C(=O)C2CCNCC2)CC1)[C@@H]1CCc2ccc(OC)cc2C1
active: [5] 177 µM | [9] 113 µM | [13] 153 µM
not listed: [15] | [16] | [17] | [18] | [19]
inactive: all other assays above

Cc1c(-c2cccnc2)c2ccccc2n1CCCCC(=O)O
active: [2] 5.71 µM
not listed: [1] | [12] | [15] | [17] | [18] | [20]
inactive: all other assays above

C=CCCCCCCCCC(=O)O
not listed: [2] | [15] | [16] | [17] | [19] | [20]
inactive: all other assays above

CC(=O)c1ccc2c(c1)[C@H](NC(=O)c1ccc(F)cc1)[C@@H](O)C(C)(C)O2
active: [19] 12.4 µM | [2] 1.87 µM
not listed: [1] | [14] | [17] | [18] | [20]
inactive: all other assays above

— PubChem BioAssay (EPA / NIEHS)
